Records with an inconclusive call do not appear. Calls of active or inactive are those of the source. Rule for the calls, unless noted: active = hit-call score of the fitted dose curve at least 0.9, where 1 is the maximum; inconclusive = response in the unintended direction; inactive = score below 0.9.
Experiments:
[1] = IUF_NPC2-5_cytotoxicity_72hr: Cytotoxicity Assessment at 72 hours in the Leibniz Research Institute for Environmental Medicine (IUF) Neural Progenitor Cell Migration and Differentiation Assay for Cytotoxicity (NPC2-5) (AID 2284306);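 note: LDH release into supernatant measured by resorufin fluorescence marking membrane damage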
Method in brief: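 Human fetal (GW 16-19) neural progenitor spheres, 0.3 mm, plated on poly-D-lysine/laminin in N2 differentiation medium and exposed from day 0 to 7 concentrations plus solvent control (DMSO ≤0.1%). LDH-dependent resazurin-to-resorufin fluorescence in supernatant at 72 h.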

[2] = IUF_NPC2-5_cytotoxicity_120hr: Cytotoxicity Assessment at 120 hours in the Leibniz Research Institute for Environmental Medicine (IUF) Neural Progenitor Cell Migration and Differentiation Assay (NPC2-5) (AID 2284307)
Method in brief: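 Membrane-integrity loss is quantified by LDH in supernatant after five days of exposure of migrating, differentiating human fetal NPC spheres; seven serially diluted concentrations are tested with DMSO kept at or below 0.1%.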

[3] = IUF_NPC2-5_cell_number_120hr: Cell Number Assessment at 120 hours in the Leibniz Research Institute for Environmental Medicine (IUF) Neural Progenitor Cell Migration and Differentiation Assay (NPC2-5) (AID 2284308; active = hit-call score of the fitted dose curve at least 0.9, where 1 is the maximum; inactive = score below 0.9;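 note: count of Hoechst-stained nuclei in migration zone around plated human neural progenitor spheres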)
Method in brief: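 Seven-point serial dilutions plus solvent control were applied to plated 0.3 mm hNPC spheres at differentiation start, with medium half-replaced at day 3. Nuclei positive for Hoechst in the migration zone were enumerated at 120 h.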

[4] = IUF_NPC2-5_viability_120hr: Viability Assessment at 120 hours in the Leibniz Research Institute for Environmental Medicine (IUF) Neural Progenitor Cell Migration and Differentiation Assay (NPC2-5) (AID 2284312; active = hit-call score of the fitted dose curve at least 0.9, where 1 is the maximum; inactive = score below 0.9)
Method in brief: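 Human fetal (GW 16-19) neural progenitor spheres of 0.3 mm were plated on poly-D-lysine/laminin in N2 differentiation medium and exposed from day 0 for 120 h, with half-medium refresh at day 3. Viability was read as alamar blue resazurin-to-resorufin fluorescence against DMSO.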

[5] = CCTE_Mundy_HCI_iCellGluta_NOG_NeuriteLength: CCTE's Neurite Outgrowth Assay in iCellGluta cells for Neurite Length, Mundy Lab (AID 2284318)
Method in brief: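 Automated high-content imaging of betaIII-tubulin (Alexa Fluor-488) and Hoechst-stained cells gave neurite length, normalized to the DMSO baseline.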

[6] = IUF_NPC1_cytotoxicity_72hr: Cytotoxicity Assessment at 72 hours in the Leibniz Research Institute for Environmental Medicine (IUF) Neural Progenitor Cell Proliferation Assay (NPC1) (AID 2284332);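 note: rising LDH signal means more cytotoxicity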
Method in brief: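 Single human fetal cortex neural progenitor spheres (GW 16-19, 0.25-0.35 mm) in EGF/FGF proliferation medium were exposed to compound for 72 h at 37C without renewal. Medium LDH release was read as resorufin fluorescence and fitted as gain-of-signal.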

[7] = target: human Beta-secretase (BACE), BACE1 (gene 23621) (UniProt P56817); experiment: NVS_ENZ_hBACE: NovaScreen (NVS) Enzymatic Assay for human Beta-secretase (BACE) (AID 2283140);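 note: hits are inhibitors that reduce fluorescent substrate signal versus DMSO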
Chain of human Beta-secretase (BACE), BACE1 (gene 23621) (P56817 whole entry, looked up): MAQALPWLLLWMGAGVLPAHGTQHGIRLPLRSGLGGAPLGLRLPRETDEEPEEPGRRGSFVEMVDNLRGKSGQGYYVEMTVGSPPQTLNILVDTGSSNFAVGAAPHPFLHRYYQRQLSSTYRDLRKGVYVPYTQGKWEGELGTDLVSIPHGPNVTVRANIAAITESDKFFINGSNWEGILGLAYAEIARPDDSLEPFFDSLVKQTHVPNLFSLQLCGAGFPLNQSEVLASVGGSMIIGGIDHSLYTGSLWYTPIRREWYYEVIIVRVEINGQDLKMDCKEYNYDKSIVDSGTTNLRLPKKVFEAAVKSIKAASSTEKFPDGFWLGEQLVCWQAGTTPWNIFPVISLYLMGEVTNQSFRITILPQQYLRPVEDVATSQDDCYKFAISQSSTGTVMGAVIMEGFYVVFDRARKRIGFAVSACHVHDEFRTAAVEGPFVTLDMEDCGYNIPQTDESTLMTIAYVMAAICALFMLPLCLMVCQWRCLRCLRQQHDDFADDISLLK
Method in brief: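 Cell-free fluorescence-intensity assay of recombinant BACE1 expressed in SF9 cells, read 1 hour after dosing. Loss of signal indicates reduced protease activity, fitted relative to DMSO negative control. Primary screen at 25 uM in duplicate; actives followed in concentration series.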

[8] = target: human Esterase Plasma (ES), BCHE (gene 590) (UniProt P06276); experiment: NVS_ENZ_hES: NovaScreen (NVS) Enzymatic Assay for human Esterase Plasma (ES) (AID 2283157)
Chain of human Esterase Plasma (ES), BCHE (gene 590) (P06276 whole entry, looked up): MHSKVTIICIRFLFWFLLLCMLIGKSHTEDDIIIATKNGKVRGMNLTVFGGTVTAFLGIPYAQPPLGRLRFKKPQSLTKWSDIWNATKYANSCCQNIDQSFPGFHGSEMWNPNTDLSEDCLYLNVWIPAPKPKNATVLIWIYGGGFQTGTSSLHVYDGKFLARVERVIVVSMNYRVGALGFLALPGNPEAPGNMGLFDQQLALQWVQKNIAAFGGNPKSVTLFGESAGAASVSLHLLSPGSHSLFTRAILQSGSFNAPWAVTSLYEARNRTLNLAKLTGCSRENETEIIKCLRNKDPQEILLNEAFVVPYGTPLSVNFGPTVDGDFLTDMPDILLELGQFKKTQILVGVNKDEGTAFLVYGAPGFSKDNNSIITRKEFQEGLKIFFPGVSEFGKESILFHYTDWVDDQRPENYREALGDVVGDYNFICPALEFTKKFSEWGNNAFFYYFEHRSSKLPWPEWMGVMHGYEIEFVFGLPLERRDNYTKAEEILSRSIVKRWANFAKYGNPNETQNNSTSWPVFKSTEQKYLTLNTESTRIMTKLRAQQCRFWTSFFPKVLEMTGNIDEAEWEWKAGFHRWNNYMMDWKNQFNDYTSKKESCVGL
Method in brief: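 Cell-free enzyme assay using esterase extracted from human plasma; colorimetric absorbance read 0.25 hour after dosing. Single-concentration duplicate screen at 25 uM, then concentration-response up to 50 uM; loss of signal scored against DMSO baseline.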

[9] = target: D(1A) dopamine receptor (Homo sapiens) (UniProt P21728); experiment: NVS_GPCR_hDRD1: NovaScreen (NVS) G Protein-Coupled Receptor Assay for human Dopamine Receptor D1 (DRD1) (AID 2283269)
Chain of D(1A) dopamine receptor (Homo sapiens) (P21728 whole entry, looked up): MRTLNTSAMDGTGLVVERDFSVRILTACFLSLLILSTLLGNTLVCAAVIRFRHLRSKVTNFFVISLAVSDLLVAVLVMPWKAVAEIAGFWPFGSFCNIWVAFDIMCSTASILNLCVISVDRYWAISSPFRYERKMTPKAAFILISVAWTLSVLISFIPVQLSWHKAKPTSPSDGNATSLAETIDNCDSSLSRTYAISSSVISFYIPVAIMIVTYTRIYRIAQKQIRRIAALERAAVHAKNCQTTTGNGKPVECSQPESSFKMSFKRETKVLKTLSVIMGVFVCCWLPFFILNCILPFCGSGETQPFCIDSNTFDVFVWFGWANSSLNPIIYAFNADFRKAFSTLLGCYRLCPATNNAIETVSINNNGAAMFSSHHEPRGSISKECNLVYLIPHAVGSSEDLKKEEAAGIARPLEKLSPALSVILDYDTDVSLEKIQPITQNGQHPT
Method in brief: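 Extracted HEK293 DRD1 is incubated 1 h with compound and a tritiated or iodinated radioligand, then filtered and counted. Screening runs 25 uM in duplicate with on-plate positive and negative controls.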

[10] = target: rat Adrenergic Receptor, Alpha 2 (Adra2), Non-selective Binding, Adra2a (gene 25083) (UniProt P22909); experiment: NVS_GPCR_rAdra2_NonSelective: NovaScreen (NVS) G Protein-Coupled Receptor Assay for rat Adrenergic Receptor, Alpha 2 (Adra2), Non-selective Binding (AID 2283299)
Chain of rat Adrenergic Receptor, Alpha 2 (Adra2), Non-selective Binding, Adra2a (gene 25083) (P22909 whole entry, looked up): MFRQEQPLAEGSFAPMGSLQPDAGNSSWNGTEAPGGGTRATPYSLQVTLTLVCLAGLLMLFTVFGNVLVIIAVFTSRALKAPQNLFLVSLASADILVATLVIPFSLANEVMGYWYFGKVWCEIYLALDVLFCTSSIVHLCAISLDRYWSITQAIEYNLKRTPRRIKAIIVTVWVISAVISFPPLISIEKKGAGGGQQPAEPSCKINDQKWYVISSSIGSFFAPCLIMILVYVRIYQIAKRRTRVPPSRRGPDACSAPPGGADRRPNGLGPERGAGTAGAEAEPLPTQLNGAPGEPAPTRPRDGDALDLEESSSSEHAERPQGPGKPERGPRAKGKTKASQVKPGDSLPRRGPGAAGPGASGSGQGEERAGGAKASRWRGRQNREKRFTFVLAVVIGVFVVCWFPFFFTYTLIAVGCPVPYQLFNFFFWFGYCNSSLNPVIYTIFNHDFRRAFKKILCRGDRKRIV
Method in brief: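 Rat cortical membranes, radioligand competitive displacement read by filter-based scintillation counting 1.25 hours after dosing. Primary screen in duplicate at 25 uM; actives followed up in concentration series.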

[11] = tested on: guinea pig Dopamine Transporter (DAT), gene 100714898; experiment: NVS_TR_gDAT: NovaScreen (NVS) Transporter Assay for guinea pig Dopamine Transporter (DAT) (AID 2283369);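 note: active compounds lower bound radioligand signal relative to DMSO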
Method in brief: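 Primary pass: duplicate wells at 25 uM, threshold e.g. 30% inhibition. Follow-up: singleton concentration-response, highest 50 uM. Radioligand binding on guinea pig striatal membranes, 2 h, filtration scintillation detection.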

[12] = target: rat Serotonin Transporter (SERT), Slc6a4 (gene 25553) (UniProt P31652); experiment: NVS_TR_rSERT: NovaScreen (NVS) Transporter Assay for rat Serotonin Transporter (SERT) (AID 2283375)
Chain of rat Serotonin Transporter (SERT), Slc6a4 (gene 25553) (P31652 whole entry, looked up): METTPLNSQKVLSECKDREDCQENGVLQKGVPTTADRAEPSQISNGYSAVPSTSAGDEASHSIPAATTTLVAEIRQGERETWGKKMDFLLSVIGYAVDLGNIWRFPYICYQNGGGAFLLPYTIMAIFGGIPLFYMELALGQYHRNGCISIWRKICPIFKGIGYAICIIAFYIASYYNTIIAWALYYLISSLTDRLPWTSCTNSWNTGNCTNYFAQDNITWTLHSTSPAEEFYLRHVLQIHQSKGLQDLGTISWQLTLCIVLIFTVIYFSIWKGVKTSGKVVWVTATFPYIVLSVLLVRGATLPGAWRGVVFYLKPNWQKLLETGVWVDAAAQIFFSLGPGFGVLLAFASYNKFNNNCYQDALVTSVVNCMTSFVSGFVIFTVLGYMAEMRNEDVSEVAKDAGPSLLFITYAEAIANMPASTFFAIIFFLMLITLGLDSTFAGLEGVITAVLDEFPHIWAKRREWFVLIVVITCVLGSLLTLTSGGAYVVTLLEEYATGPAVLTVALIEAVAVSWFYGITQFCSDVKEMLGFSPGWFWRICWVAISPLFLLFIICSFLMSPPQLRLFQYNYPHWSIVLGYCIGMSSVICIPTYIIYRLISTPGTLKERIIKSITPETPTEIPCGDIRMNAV
Method in brief: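 Using rat forebrain membrane SERT, test chemicals compete with a radioligand for 1 hour, and bound counts are taken by filter-based scintillation. Screening starts at 25 uM in duplicate, followed by concentration series for actives.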

[13] = target: human CYP19A1, CYP19A1 (gene 1588) (UniProt P11511); experiment: NVS_ADME_hCYP19A1: NovaScreen (NVS) CYP450-related Enzyme Activity (ADME) Assay for human CYP19A1 (AID 2283098)
Chain of human CYP19A1, CYP19A1 (gene 1588) (P11511 whole entry, looked up): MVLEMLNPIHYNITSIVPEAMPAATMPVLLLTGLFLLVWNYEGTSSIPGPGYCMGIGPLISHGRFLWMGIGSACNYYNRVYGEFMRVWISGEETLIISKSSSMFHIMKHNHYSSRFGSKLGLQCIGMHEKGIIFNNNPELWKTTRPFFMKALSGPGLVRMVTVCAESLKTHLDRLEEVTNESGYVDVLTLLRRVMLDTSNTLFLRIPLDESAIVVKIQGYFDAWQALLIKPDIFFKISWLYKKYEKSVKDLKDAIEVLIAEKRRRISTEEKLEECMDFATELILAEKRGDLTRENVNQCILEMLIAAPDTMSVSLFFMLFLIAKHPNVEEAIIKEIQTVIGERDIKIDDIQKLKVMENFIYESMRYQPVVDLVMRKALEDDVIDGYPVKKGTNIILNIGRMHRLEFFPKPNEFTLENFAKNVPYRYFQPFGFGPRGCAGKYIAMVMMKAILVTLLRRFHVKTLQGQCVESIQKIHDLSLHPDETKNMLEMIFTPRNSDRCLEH
Method in brief: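 Cell-free enzyme assay with recombinant protein and a specific fluorogenic substrate, read by fluorescence intensity 0.5 h after dosing. Primary screen ran in duplicate at 10 uM; actives were retested in concentration series. Loss of signal versus acetonitrile baseline.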

[14] = TOX21_PR_BLA_Followup_Agonist_viability: Viability Assessment in the Tox21 HEK293 Progesterone Receptor (PR) Agonism Beta-lactamase Follow-Up Assay (AID 2283935);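 note: signal loss means lower viability so actives are cytotoxic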
Method in brief: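 PR-UAS-bla HEK293T cells in 2% charcoal-stripped FBS medium, compound added after 6 hr plating, 16 hr at 37C/5% CO2. After bla FRET read, CellTiter-Glo added; luminescence read after 30 min at room temperature; signal loss marks cytotoxicity.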

[15] = TOX21_PR_BLA_Followup_Antagonist_viability: Viability Assessment in the Tox21 HEK293 Progesterone Receptor (PR) Antagonism Beta-lactamase Follow-Up Assay (AID 2283936);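 note: hits lower the luminescence signal meaning cytotoxicity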
Method in brief: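 PR-UAS-bla HEK293T cells (3,000/well, 2% charcoal-stripped FBS) given compound plus R5020 agonist, 16 h at 37C. CellTiter-Glo added after bla read, 30 min at room temperature; luminescence loss indicates cytotoxicity.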

[16] = TOX21_PR_LUC_Followup_Antagonist_viability: Viability Assessment in the Tox21 HEK293 Progesterone Receptor (PR) Antagonism Luciferase Follow-Up Assay (AID 2283940)
Method in brief: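 HEK293-PR-A-luc cells, precultured 5 days in assay medium with 10% charcoal-stripped FBS, were seeded at 3,000 cells/well, treated with compounds in DMSO for 16 h at 37C, and viability was read as cellular ATP by CellTiter-Glo luminescence.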

[17] = TOX21_PR_LUC_Followup_Agonist_viability: Viability Assessment in the Tox21 HEK293 Progesterone Receptor (PR) Agonism Luciferase Follow-Up Assay (AID 2283941);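 note: loss of signal means cytotoxicity so actives lower viability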
Method in brief: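 HEK293-PR-A-luc cells, pre-cultured 5 days in 10% charcoal-stripped FBS, were seeded at 3,000 cells/well, rested 5 h at 37C, then given compound in DMSO for 16 h at 37C. Cellular ATP was read by CellTiter-Glo luminescence; signal loss indicates cytotoxicity.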

[18] = read-out: Monokine induced gamma interferon (MIG), CXCL9 (gene 4283); experiment: BSK_KF3CT_MIG: BioMAP Diversity Plus: KF3CT Assay for Monokine induced gamma interferon (MIG) Biomarker Activity (AID 2284248; active = hit-call score of the fitted dose curve at least 0.9, where 1 is the maximum; inactive = score below 0.9); settings: primary human keratinocytes with fibroblasts
Method in brief: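 MIG in dosed human skin co-cultures was measured by ELISA at 24 h, relative to DMSO.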

[19] = read-out: Collagen I, COL1A1 (gene 1277); experiment: BSK_hDFCGF_CollagenI: BioMAP Diversity Plus: hDFCGF Assay for Collagen I Biomarker Activity (AID 2284250; active = hit-call score of the fitted dose curve at least 0.9, where 1 is the maximum; inactive = score below 0.9); settings: primary human foreskin fibroblasts
Method in brief: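 Primary human foreskin fibroblasts (hDFCGF system) exposed to chemical for 24 h; Collagen I measured by ELISA. Activity fitted in the positive direction relative to DMSO baseline, with SRB total-protein staining in parallel cultures for overt cytotoxicity.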

[20] = read-out: Plasminogen activator inhibitor-1 (PAI1), SERPINE1 (gene 5054); experiment: BSK_KF3CT_PAI1: BioMAP Diversity Plus: KF3CT Assay for Plasminogen activator inhibitor-1 (PAI1) Biomarker Activity (AID 2284252; active = hit-call score of the fitted dose curve at least 0.9, where 1 is the maximum; inactive = score below 0.9); settings: primary human keratinocytes with fibroblasts
Method in brief: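 Human primary keratinocyte/foreskin fibroblast co-culture was dosed with compound and sampled at 24 h. PAI-1 was quantified by ELISA, with activity fitted in the positive direction relative to DMSO vehicle as baseline.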

For `NC(N)=Nc1nc(CSCCC(N)=NS(N)(=O)=O)cs1`, the outcome [1] was “inactive”, the outcome [2] was “inactive” and the outcome [3] was “inactive”. The outcome [4] was “inactive”, the outcome [5] was “inactive” and the outcome [6] was “inactive”.
In the case of `CC(C)CC(=O)CC(C)CC(C)C` (stereo not given), the outcome [7] is reported as “inactive”.
In the case of `CN(C)CCC(c1ccc(Cl)cc1)c1ccccn1` (stereo not given), the AC50 [8] is reported as 19.9 µM (active), the AC50 [9] is reported as 12.1 µM (active) and the AC50 [10] is reported as 13.9 µM (active). For the same compound, the AC50 [11] was 3.05 µM (active), the AC50 [12] was 2.95 µM (active) and the outcome [1] was “inactive”. The outcome [2] was “inactive”, the outcome [3] was “inactive” and the outcome [4] was “inactive”. For the same compound, the outcome [5] was “inactive” and the outcome [6] was “inactive”.
For `CCCCCCCCCC/C=C/C1CC(=O)OC1=O` (stereo not given), the AC50 [7] was 45.4 µM (active).
For `CC1=NN(c2cc(Cl)c(S(=O)(=O)O)cc2Cl)C(=O)C1N=Nc1ccc(S(=O)(=O)O)cc1` (stereo not given), the outcome [13] was “inactive”.
In the case of `O=C(C(=O)c1ccccc1)c1ccccc1`, the AC50 [11] is reported as 3.77 µM (active).
In the case of `c1cc[c]([Bi]([c]2ccccc2)[c]2ccccc2)cc1`, the outcome [14] is reported as “inactive”, the outcome [15] is reported as “inactive” and the outcome [16] is reported as “inactive”. For the same compound, the outcome [17] was “inactive”.
With `CC[N+](CC)(CC(=O)Nc1c(C)cccc1C)Cc1ccccc1` (tested in a mixture with another compound) the outcome [18] was “inactive”, the outcome [19] was “inactive” and the outcome [20] was “inactive”.
For `CCCCCCCCCCCCCCCCCC[N+](C)(C)C`, the AC50 [9] was 2.53 µM (active).
In the case of `CC[N+](CC)(CC(=O)Nc1c(C)cccc1C)Cc1ccccc1`, the AC50 [8] is reported as 3.7 µM (active), the AC50 [10] is reported as 18.7 µM (active) and the outcome [12] is reported as “inactive”.
For `CN(C)Cc1cc(C(C)(C)C)c(O)c(C(C)(C)C)c1`, the outcome [18] was “inactive”, the outcome [19] was “inactive” and the outcome [20] was “inactive”.
In the case of `C[C@H]1C[C@H]2[C@@H]3CCC4=CC(=O)C=C[C@]4(C)[C@@]3(F)[C@@H](O)C[C@]2(C)[C@@]1(O)C(=O)CO`, the outcome [14] is reported as “inactive”, the outcome [15] is reported as “inactive” and the outcome [16] is reported as “inactive”. The outcome [17] was “inactive”.
In the case of `O=C(OCc1ccccc1)c1ccccc1`, the outcome [13] is reported as “inactive”.

Reference: PubChem BioAssay (EPA / NIEHS)
